Test results reported in PubChem BioAssay (EPA / NIEHS).
Calls of active or inactive are those of the source. Rule for the calls: active = hit-call score of the fitted dose curve at least 0.9, where 1 is the maximum; inactive = score below 0.9.

Key:
Conditions in all cases: mRNA level, 48 h; actives raise or lower the signal
[1] = read-out: JUN Transcription Factor, JUN (gene 3725); assay: LTEA_HepaRG_JUN: Life Technologies and Expression Analysis (LTEA) Assay for JUN Transcription Factor using HepaRG (AID 2283513)
How it was run: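 Gene-expression endpoint: JUN mRNA (qRT-PCR, normalized to three reference genes) in HepaRG cultures treated 48 h with chemicals, duplicate wells, 100 uM maximum with half-log dilutions; bidirectional fitting relative to 0.5% DMSO.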

[2] = read-out: Lipase C (LIPC), LIPC (gene 3990); assay: LTEA_HepaRG_LIPC: Life Technologies and Expression Analysis (LTEA) Assay for Lipase C (LIPC) using HepaRG (AID 2283514)
How it was run: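 HepaRG, 48 h exposure, 8-pt half-log series from 100 uM in 0.5% DMSO, duplicates. Readout: LIPC mRNA by Fluidigm qRT-PCR, housekeeping-normalized (ACTB/GAPDH/POLR2A). Gain or loss fitted bidirectionally against DMSO baseline.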

[3] = read-out: Lipoprotein lipase (LPL), LPL (gene 4023); assay: LTEA_HepaRG_LPL: Life Technologies and Expression Analysis (LTEA) Assay for Lipoprotein lipase (LPL) using HepaRG (AID 2283515)
How it was run: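 HepaRG, 48 h exposure, 8-pt half-log dilutions from 100 uM, 0.5% DMSO vehicle, duplicates; qRT-PCR (Fluidigm array) of LPL mRNA vs housekeeping genes; bidirectional curve fit relative to DMSO baseline.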

[4] = read-out: MicroRNA 122 (MIR122), gene 406906; assay: LTEA_HepaRG_MIR122: Life Technologies and Expression Analysis (LTEA) Assay for MicroRNA 122 (MIR122) using HepaRG (AID 2283516); note: the transcript read is the microRNA miR-122
How it was run: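 Changes in transcript abundance, up or down relative to 0.5% DMSO vehicle, were scored after 48 h chemical treatment of HepaRG cells (maximum 100 uM). Quantification used TaqMan qRT-PCR normalized to housekeeping genes.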

[5] = read-out: matrix metalloproteinase-10 (MMP10), MMP10 (gene 4319); assay: LTEA_HepaRG_MMP10: Life Technologies and Expression Analysis (LTEA) Assay for matrix metalloproteinase-10 (MMP10) using HepaRG (AID 2283517)
How it was run: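 Transcript levels come from Fluidigm qRT-PCR normalized to three housekeeping genes, with curves fitted bidirectionally against 0.5% DMSO. Human HepaRG cells were dosed for 48 hours at concentrations up to 100 uM.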

MYC, MYC (gene 4609) = assay: LTEA_HepaRG_MYC: Life Technologies and Expression Analysis (LTEA) Assay for MYC using HepaRG (AID 2283518)
How it was run: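 MYC transcript changes, up or down relative to 0.5% DMSO, from TaqMan qRT-PCR normalized to three housekeeping genes. Human HepaRG cultures received chemicals for 48 h at eight half-log concentrations up to 100 uM, in duplicate.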

[6] = read-out: matrix metalloproteinase-3 (MMP3), MMP3 (gene 4314); assay: LTEA_HepaRG_MMP3: Life Technologies and Expression Analysis (LTEA) Assay for matrix metalloproteinase-3 (MMP3) using HepaRG (AID 2283519)
How it was run: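 qRT-PCR read-out of MMP3 mRNA (normalised to three housekeeping genes) in HepaRG liver cells after 48 h chemical exposure; 8-point half-log series, top 100 uM, 0.5% DMSO vehicle. Bidirectional curve fitting against DMSO baseline.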

[7] = read-out: Paternally Expressed 10 (PEG10), PEG10 (gene 23089); assay: LTEA_HepaRG_PEG10: Life Technologies and Expression Analysis (LTEA) Assay for Paternally Expressed 10 (PEG10) using HepaRG (AID 2283520);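 note: PEG10 transcript by qRT-PCR normalised to ACTB GAPDH and POLR2A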
How it was run: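 After 48 h exposure of differentiated HepaRG cells (0.5% DMSO vehicle, eight concentrations up to 100 uM, duplicates), PEG10 mRNA was measured by TaqMan qRT-PCR. Values were normalised to endogenous control genes and analysed bidirectionally against vehicle.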

[8] = read-out: Nuclear factor NF-kappa-B p105 subunit (Homo sapiens) (UniProt P19838); assay: LTEA_HepaRG_NFKB1: Life Technologies and Expression Analysis (LTEA) Assay for Nuclear Factor Kappa B Subunit 1 (NFKB1) using HepaRG (AID 2283521);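 note: TaqMan qRT-PCR transcript normalised to ACTB GAPDH and POLR2A housekeeping genes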
How it was run: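 Differentiated human HepaRG cells were exposed for 48 h in serum-free induction medium to eight concentrations (top 100 uM, half-log steps, 0.5% DMSO), in duplicate. NFKB1 mRNA was measured by TaqMan qRT-PCR, normalized to ACTB/GAPDH/POLR2A, and fitted bidirectionally against DMSO.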

[9] = read-out: Protein phosphatase 2A (PPP2R4), PTPA (gene 5524); assay: LTEA_HepaRG_PPP2R4: Life Technologies and Expression Analysis (LTEA) Assay for Protein phosphatase 2A (PPP2R4) using HepaRG (AID 2283522)
How it was run: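 Using HepaRG cultures maintained in 0.5% DMSO, chemicals are tested 48 h at up to 100 uM in duplicate. Induction or suppression of PPP2R4 mRNA, measured by qRT-PCR, is fitted bidirectionally against the vehicle baseline.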

[10] = read-out: solute carrier (SLC22A1), SLC22A1 (gene 6580); assay: LTEA_HepaRG_SLC22A1: Life Technologies and Expression Analysis (LTEA) Assay for solute carrier (SLC22A1) using HepaRG (AID 2283524)
How it was run: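 qRT-PCR readout (TaqMan, Fluidigm arrays) of SLC22A1 transcript, normalized to three housekeeping genes; bidirectional curve fit relative to 0.5% DMSO vehicle. Differentiated human HepaRG cells, 48 h chemical exposure, top concentration 100 uM, half-log steps, eight points.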

[11] = read-out: Pyruvate Dehydrogenase Kinase 4 (PDK4), PDK4 (gene 5166); assay: LTEA_HepaRG_PDK4: Life Technologies and Expression Analysis (LTEA) Assay for Pyruvate Dehydrogenase Kinase 4 (PDK4) using HepaRG (AID 2283525)
How it was run: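 HepaRG (human liver line), 48 h chemical exposure, 8-pt half-log CRC top 100 uM, 0.5% DMSO vehicle, duplicates. Readout: TaqMan qRT-PCR of PDK4 mRNA, housekeeping-normalized; gain/loss fit relative to DMSO baseline.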

[12] = read-out: NAD(P)H dehydrogenase [quinone] 1 (NQO1), NQO1 (gene 1728); assay: LTEA_HepaRG_NQO1: Life Technologies and Expression Analysis (LTEA) Assay for NAD(P)H dehydrogenase [quinone] 1 (NQO1) using HepaRG (AID 2283526)
How it was run: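 In this assay, gene expression is read by qRT-PCR after 48 h exposure of HepaRG cells to eight concentrations (max 100 uM, half-log) in 0.5% DMSO. Each chemical runs in duplicate, and activity is scored relative to vehicle.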

[13] = read-out: Nuclear factor erythroid 2-related factor 2 (Homo sapiens) (UniProt Q16236); assay: LTEA_HepaRG_NFE2L2: Life Technologies and Expression Analysis (LTEA) Assay for Nuclear factor erythroid 2-related factor 2 (NFE2L2) Transcription Factor using HepaRG (AID 2283527)
How it was run: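 HepaRG, 48 h dosing, 8-pt half-log series from 100 uM in 0.5% DMSO, duplicates. Read-out: NFE2L2 mRNA by qRT-PCR (ACTB/GAPDH/POLR2A normalization). Bidirectional curve fit vs DMSO baseline.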

[14] = read-out: succinate dehydrogenase complex iron sulfur subunit B (SDHB), SDHB (gene 6390); assay: LTEA_HepaRG_SDHB: Life Technologies and Expression Analysis (LTEA) Assay for succinate dehydrogenase complex iron sulfur subunit B (SDHB) using HepaRG (AID 2283528)
How it was run: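 HepaRG, 48 h exposure, 8-pt half-log series from 100 uM in 0.5% DMSO, duplicates. Readout: SDHB mRNA by Fluidigm qRT-PCR vs housekeeping genes; bidirectional fit relative to DMSO.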

[15] = read-out: solute carrier (SLCO1B1), SLCO1B1 (gene 10599); assay: LTEA_HepaRG_SLCO1B1: Life Technologies and Expression Analysis (LTEA) Assay for solute carrier (SLCO1B1) using HepaRG (AID 2283530)
How it was run: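 SLCO1B1 transcript levels were quantified by TaqMan qRT-PCR using three housekeeping genes for normalization. This followed 48 h chemical exposure (100 uM top, half-log, 8 points, 0.5% DMSO) of HepaRG liver cells, with gain or loss fitted relative to DMSO.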

[16] = read-out: sulfotransferase 2A1 (SULT2A1), SULT2A1 (gene 6822); assay: LTEA_HepaRG_SULT2A1: Life Technologies and Expression Analysis (LTEA) Assay for sulfotransferase 2A1 (SULT2A1) using HepaRG (AID 2283531)
How it was run: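 Expression change of SULT2A1, by qRT-PCR with three housekeeping-gene normalization, was scored bidirectionally versus DMSO. Cells: differentiated HepaRG, dosed in duplicate for 48 h across 8 points, highest 100 µM, half-log dilution, 0.5% DMSO.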

[17] = read-out: Transforming Growth Factor (TGFA), TGFA (gene 7039); assay: LTEA_HepaRG_TGFA: Life Technologies and Expression Analysis (LTEA) Assay for Transforming Growth Factor (TGFA) using HepaRG (AID 2283532)
How it was run: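 qRT-PCR read-out of TGFA transcript, normalized to three housekeeping genes, fitted bidirectionally against 0.5% DMSO baseline. Human HepaRG cultures received chemicals for 48 h at eight half-log concentrations, top 100 uM.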

[18] = read-out: Phosphatase and tensin (PTEN), PTEN (gene 5728); assay: LTEA_HepaRG_PTEN: Life Technologies and Expression Analysis (LTEA) Assay for Phosphatase and tensin (PTEN) using HepaRG (AID 2283523)
How it was run: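 HepaRG, 48 h exposure, 8-pt half-log series from 100 uM top, 0.5% DMSO vehicle, duplicates. Readout: Fluidigm qRT-PCR of PTEN transcript; housekeeping normalization (ACTB, GAPDH, POLR2A). Gain or loss fitted relative to DMSO baseline.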

Measured: AC50

Sequence of Nuclear factor erythroid 2-related factor 2 (Homo sapiens) (Q16236 whole entry, looked up): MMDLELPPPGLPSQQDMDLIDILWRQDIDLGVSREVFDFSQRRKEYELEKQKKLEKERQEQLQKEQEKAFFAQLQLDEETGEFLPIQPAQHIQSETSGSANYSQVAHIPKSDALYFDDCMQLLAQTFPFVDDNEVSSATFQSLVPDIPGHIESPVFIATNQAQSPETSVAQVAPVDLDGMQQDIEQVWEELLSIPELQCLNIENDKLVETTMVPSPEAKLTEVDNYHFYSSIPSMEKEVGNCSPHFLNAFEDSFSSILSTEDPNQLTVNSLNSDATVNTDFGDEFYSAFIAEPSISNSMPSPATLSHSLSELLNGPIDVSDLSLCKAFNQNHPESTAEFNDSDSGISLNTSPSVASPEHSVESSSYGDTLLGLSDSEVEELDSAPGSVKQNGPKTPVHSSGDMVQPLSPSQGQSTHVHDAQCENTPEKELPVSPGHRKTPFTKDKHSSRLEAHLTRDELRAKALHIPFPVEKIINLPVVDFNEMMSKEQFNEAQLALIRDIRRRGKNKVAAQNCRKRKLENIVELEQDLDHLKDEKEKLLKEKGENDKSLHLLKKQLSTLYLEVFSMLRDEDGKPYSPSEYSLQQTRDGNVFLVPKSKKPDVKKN
Sequence of Nuclear factor NF-kappa-B p105 subunit (Homo sapiens) (P19838 whole entry, looked up): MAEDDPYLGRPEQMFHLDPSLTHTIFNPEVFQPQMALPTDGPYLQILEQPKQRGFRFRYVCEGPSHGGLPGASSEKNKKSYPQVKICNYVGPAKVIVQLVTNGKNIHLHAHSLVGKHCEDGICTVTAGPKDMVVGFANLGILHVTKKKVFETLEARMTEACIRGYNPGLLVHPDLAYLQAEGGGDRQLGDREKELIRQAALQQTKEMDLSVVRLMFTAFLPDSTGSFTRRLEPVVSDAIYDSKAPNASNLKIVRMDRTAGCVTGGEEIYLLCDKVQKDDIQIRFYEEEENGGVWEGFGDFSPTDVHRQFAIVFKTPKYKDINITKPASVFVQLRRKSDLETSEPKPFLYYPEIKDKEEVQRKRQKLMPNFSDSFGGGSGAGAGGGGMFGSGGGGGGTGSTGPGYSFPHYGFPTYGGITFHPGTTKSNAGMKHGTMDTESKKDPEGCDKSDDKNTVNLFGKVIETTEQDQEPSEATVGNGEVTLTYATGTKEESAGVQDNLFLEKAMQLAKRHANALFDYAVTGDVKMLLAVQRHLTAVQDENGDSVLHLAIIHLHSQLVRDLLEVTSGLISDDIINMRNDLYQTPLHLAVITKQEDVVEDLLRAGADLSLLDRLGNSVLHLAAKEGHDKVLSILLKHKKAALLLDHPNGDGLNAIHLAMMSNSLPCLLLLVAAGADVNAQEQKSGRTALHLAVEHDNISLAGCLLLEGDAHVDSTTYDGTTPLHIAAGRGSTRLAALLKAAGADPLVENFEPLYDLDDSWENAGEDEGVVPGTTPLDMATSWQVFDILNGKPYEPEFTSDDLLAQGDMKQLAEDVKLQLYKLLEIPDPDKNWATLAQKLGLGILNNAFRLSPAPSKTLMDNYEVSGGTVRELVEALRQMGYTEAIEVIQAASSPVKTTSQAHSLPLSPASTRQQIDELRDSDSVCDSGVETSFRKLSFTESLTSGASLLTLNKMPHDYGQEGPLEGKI

C#CCOS(=O)OC1CCCCC1Oc1ccc(C(C)(C)C)cc1 (centres undefined)
inactive: [1] | [2] | [6] | [8] | [13]
active: [3] 28.7 µM | [4] 28.2 µM | [5] 22.5 µM | MYC, MYC (gene 4609) 22.8 µM | [7] 24.2 µM | [9] 29.8 µM | [10] 20.7 µM | [11] 50 µM | [12] 22.9 µM | [14] 30.5 µM | [15] 29.2 µM | [16] 27.3 µM | [17] 22.2 µM

CC(C)(C)c1ccc(CSc2cnn(C(C)(C)C)c(=O)c2Cl)cc1
inactive: [1] | [6] | [18] | [12]
active: [2] 2.82 µM | [3] 2.25 µM | [4] 22.8 µM | [5] 18.1 µM | MYC, MYC (gene 4609) 2.84 µM | [7] 1.01 µM | [9] 1.84 µM | [10] 2.71 µM | [11] 9.92 µM | [13] 26.7 µM | [14] 1.54 µM | [15] 2.34 µM | [16] 22.7 µM | [17] 2.96 µM

CCc1nn(C)c(C(=O)NCc2ccc(C(C)(C)C)cc2)c1Cl
active: [2] 0.58 µM | [3] 2.22 µM | [4] 1.85 µM | [5] 26.5 µM | MYC, MYC (gene 4609) 5.39 µM | [7] 0.484 µM | [10] 4.52 µM | [11] 0.723 µM | [12] 50 µM | [13] 10.6 µM | [15] 31.3 µM | [16] 26.8 µM | [17] 16.4 µM
inactive: [1] | [6] | [8] | [9] | [14]
